# According to PubChem BioAssay:
# For some assays here: Measured potencies and affinities stand elsewhere. Calls of active or inactive are those of the source. Unless noted, the rule behind the calls is not given here.
# Tests used:
# [1] = antimalarial activity against Dd2 strain (AID 2302;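 active = growth inhibition above 50% at the single 2 µM test dose, taken to imply half-maximal potency below 2 µM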;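 note: 0% = DMSO untreated growth and 100% = chloroquine plus artemisinin killed control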); conditions: P. falciparum Dd2 in RBCs, LDH growth readout, 72 h; at 2 µM; stronger effect = higher value
# [2] = human hepatoma cell viability loss – ATP luminescence, cytotoxicity control for P. falciparum antimalarial project, primary screen (AID 2303;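 active = inhibition above 50%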;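 note: 0% = DMSO wells and 100% = digitonin-killed cells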); conditions: HepG2 viability, 24-48 h, at 10 µM, stronger effect = higher value
# [3] = biological target: L-lactate dehydrogenase (Plasmodium falciparum (isolate CDC / Honduras)) (UniProt Q27743); test: PfLDH activity inhibition – cell lysate, 3D7 strain, counter-screen for P. falciparum growth inhibition project (AID 2304);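 note: 0% = vehicle and 100% = reference inhibitor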; conditions: P. falciparum 3D7 crude extract, LDH APAD/NBT absorbance; at 2 µM; stronger effect = higher value
# Sequence of L-lactate dehydrogenase (Plasmodium falciparum (isolate CDC / Honduras)) (Q27743 whole entry, looked up): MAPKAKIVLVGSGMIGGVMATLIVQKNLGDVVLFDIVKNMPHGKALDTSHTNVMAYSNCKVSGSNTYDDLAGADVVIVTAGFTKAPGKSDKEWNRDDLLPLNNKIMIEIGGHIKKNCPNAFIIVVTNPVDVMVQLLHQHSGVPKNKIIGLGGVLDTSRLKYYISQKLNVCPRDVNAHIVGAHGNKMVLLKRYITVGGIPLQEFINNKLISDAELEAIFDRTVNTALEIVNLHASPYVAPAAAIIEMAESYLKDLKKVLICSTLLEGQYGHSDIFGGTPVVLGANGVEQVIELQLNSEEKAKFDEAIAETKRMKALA
# [4] = inhibition of 3D7 malaria parasite growth – strain 3D7 (AID 2306);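 note: 0% = DMSO wells and 100% = chloroquine plus artemisinin control wells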; conditions: P. falciparum 3D7 erythrocytic growth, LDH absorbance, 72 h; at 2 µM; stronger effect = higher value
# [5] = biological target: Calcium-dependent protein kinase 1 (Plasmodium falciparum (isolate 3D7)) (UniProt P62344); test: PfCDPK1 kinase inhibitors, biochemical, TCAMS library (AID 1159585; cut-off not given, nearly all actives have IC50 up to about 0.98 µM;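 note: inhibitors leave more ATP so luminescence rises with inhibition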); conditions: recombinant PfCDPK1, Kinase-Glo ATP depletion luminescence
# Sequence of Calcium-dependent protein kinase 1 (Plasmodium falciparum (isolate 3D7)) (P62344 whole entry, looked up): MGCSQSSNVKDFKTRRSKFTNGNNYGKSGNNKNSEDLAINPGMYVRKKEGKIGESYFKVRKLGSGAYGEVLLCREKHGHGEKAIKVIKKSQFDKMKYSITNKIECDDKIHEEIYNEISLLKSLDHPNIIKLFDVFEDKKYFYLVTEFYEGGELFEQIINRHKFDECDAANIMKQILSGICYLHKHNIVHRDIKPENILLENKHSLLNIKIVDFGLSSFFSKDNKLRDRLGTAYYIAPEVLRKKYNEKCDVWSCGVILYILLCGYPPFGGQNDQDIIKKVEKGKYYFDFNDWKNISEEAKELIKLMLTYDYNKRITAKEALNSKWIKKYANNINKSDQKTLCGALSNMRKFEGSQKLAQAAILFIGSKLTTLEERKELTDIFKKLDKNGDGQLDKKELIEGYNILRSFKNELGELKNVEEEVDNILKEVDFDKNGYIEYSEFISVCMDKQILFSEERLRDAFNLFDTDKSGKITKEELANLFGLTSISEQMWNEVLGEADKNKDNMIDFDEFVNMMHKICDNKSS
# [6] = biological target: Plasmodium falciparum protein kinase 6 (PK6, PF3D7_1337100) (UniProt Q8IDW1); test: PfPK6 kinase inhibitors, biochemical, TCAMS library (AID 1159586); conditions: recombinant PfPK6, Kinase-Glo ATP depletion luminescence
# Sequence of Plasmodium falciparum protein kinase 6 (PK6, PF3D7_1337100) (Q8IDW1 1-305): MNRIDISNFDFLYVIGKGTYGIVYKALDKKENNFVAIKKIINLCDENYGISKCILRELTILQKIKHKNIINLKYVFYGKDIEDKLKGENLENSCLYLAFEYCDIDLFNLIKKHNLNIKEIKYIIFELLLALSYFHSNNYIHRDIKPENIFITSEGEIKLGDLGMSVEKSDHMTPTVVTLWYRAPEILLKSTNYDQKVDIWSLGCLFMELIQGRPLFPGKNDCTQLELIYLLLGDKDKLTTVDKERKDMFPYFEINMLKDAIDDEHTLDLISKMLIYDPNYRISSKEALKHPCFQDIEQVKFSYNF
# [7] = biological target: Protein kinase 7 (PK7), Plasmodium falciparum 3D7 (PF3D7_0213400) (UniProt Q7YTF7); test: inhibition of Plasmodium PK7 catalytic activity – biochemical, TCAMS antimalarial set, Kinase-Glo luminescence (AID 1159587); conditions: recombinant PfPK7, Kinase-Glo ATP depletion luminescence
# Sequence of Protein kinase 7 (PK7), Plasmodium falciparum 3D7 (PF3D7_0213400) (Q7YTF7 1-343): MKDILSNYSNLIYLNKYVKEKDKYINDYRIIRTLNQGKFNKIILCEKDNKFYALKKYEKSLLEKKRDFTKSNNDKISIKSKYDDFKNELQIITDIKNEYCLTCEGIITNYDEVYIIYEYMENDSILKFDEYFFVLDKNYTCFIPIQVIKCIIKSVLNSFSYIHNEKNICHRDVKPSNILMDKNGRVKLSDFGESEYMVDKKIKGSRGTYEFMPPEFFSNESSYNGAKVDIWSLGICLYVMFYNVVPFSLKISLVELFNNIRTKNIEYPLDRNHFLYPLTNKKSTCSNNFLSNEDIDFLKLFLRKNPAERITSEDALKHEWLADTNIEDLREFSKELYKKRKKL
# [8] = biological target: Calcium-dependent protein kinase 4 (Plasmodium falciparum (isolate 3D7)) (UniProt Q8IBS5); test: PfCDPK4 kinase inhibitors, biochemical, TCAMS library (AID 1159588; cut-off not given, nearly all actives have IC50 up to about 0.91 µM); conditions: recombinant PfCDPK4, Kinase-Glo ATP depletion luminescence
# Sequence of Calcium-dependent protein kinase 4 (Plasmodium falciparum (isolate 3D7)) (Q8IBS5 whole entry, looked up): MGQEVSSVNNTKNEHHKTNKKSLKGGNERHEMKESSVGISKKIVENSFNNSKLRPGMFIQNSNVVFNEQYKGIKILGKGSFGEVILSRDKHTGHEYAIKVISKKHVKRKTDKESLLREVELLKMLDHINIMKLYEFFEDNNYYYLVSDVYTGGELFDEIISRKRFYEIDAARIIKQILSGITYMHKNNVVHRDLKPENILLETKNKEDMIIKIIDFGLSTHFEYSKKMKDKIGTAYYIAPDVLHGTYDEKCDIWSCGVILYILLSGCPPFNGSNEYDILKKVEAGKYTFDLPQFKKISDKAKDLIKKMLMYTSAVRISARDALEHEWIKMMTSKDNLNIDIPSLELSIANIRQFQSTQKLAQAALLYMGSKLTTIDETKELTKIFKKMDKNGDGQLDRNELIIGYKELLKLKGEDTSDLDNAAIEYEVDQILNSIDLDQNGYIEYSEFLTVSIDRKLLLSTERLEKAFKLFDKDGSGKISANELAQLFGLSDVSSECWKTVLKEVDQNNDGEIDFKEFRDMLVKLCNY
Structure (SMILES),growth inhibition [1],inhibition [2],inhibition [3],growth inhibition [4],outcome [5],outcome [6],outcome [7],outcome [8]
CCCCCCCCNCC(O)c1ccc(Cl)c(Cl)c1 (stereo unspecified),87% (active),-4% (inactive),-3% (inactive),99% (active),inactive,inactive,inactive,inactive
O=C(/C=C/c1ccc(Cl)c(Cl)c1)NCC1CCC(N2CCC(c3c[nH]c4ccccc34)CC2)CC1 (stereo unspecified),95% (active),48% (inactive),-1% (inactive),101% (active),inactive,inactive,inactive,inactive
O=C(/C=C/c1ccc(F)c(C(F)(F)F)c1)N1CCC(CN2CCC(c3c[nH]c4ccccc34)CC2)CC1,1% (inactive),23% (inactive),2% (inactive),98% (active),inactive,inactive,inactive,inactive
O=C(NC1CCC(CN2CCC(c3c[nH]c4ccccc34)CC2)CC1)c1csc(-c2ccc(C(F)(F)F)cc2Cl)n1 (stereo unspecified),75% (active),32% (inactive),-3% (inactive),99% (active),inactive,inactive,inactive,inactive
CC[C@H]1CN2CC[C@H]1C[C@H]2[C@H](O)c1cc(-c2cccc(C)c2)nc2ccc(OC)cc12,100% (active),15% (inactive),3% (inactive),100% (active),inactive,inactive,inactive,inactive
Cc1cc(C(=O)NC2CCN(CC3(c4ccc(Cl)cc4)CCC3)CC2)on1,95% (active),5% (inactive),-3% (inactive),98% (active),inactive,inactive,inactive,inactive
CN(C)CCc1c[nH]c2ccc(C(=O)Nc3ccc(-c4ccncc4)cc3)cc12,46% (inactive),23% (inactive),-7% (inactive),99% (active),inactive,inactive,inactive,inactive
CCCCCCc1cc(O)c2c3c(c(=O)oc2c1)CCN(C)C3,66% (active),-6% (inactive),4% (inactive),99% (active),inactive,inactive,inactive,inactive
O=C(/C=C/c1ccc(Cl)c(Cl)c1)NC1CCC(CN2CCC(c3c[nH]c4ccccc34)CC2)CC1 (stereo unspecified),85% (active),27% (inactive),5% (inactive),101% (active),inactive,inactive,inactive,inactive
COC(=O)c1ccc(CC(C)NCC(O)c2cccc(Oc3cccc(C(F)(F)F)c3)c2)cc1 (stereo unspecified),73% (active),19% (inactive),2% (inactive),91% (active),inactive,inactive,inactive,inactive
COC(=O)c1ccc(CC(C)NCC(O)c2cccc(OC(F)(F)F)c2)cc1 (stereo unspecified),67% (active),2% (inactive),-2% (inactive),98% (active),inactive,inactive,inactive,inactive
O=C(/C=C/c1ccc(Cl)c(Cl)c1)NC1CCC(CN2CC[C@H](c3c[nH]c4ccccc34)[C@@H](O)C2)CC1 (stereo partly specified),87% (active),30% (inactive),-7% (inactive),101% (active),inactive,inactive,inactive,inactive
CC(Cc1ccc(C(C)(C)C)cc1)NCC(O)c1ccccc1 (stereo unspecified),89% (active),5% (inactive),3% (inactive),94% (active),inactive,inactive,inactive,inactive
Cc1cccc(C(=O)Nc2ccnc(N(C)C3CCN(CC(C)C)CC3)c2)c1,6% (inactive),10% (inactive),-2% (inactive),95% (active),inactive,inactive,inactive,inactive
C=C[C@H]1CN2CC[C@H]1C[C@H]2[C@H](O)c1cc(/C=C/c2ccc(F)cc2)nc2ccc(OC)cc12,99% (active),25% (inactive),4% (inactive),99% (active),inactive,inactive,inactive,inactive
O=C(/C=C/c1c(Cl)cccc1Cl)NC1CCC(CN2[C@@H]3CC[C@H]2CC(c2c[nH]c4ccccc24)C3)CC1 (stereo partly specified),18% (inactive),40% (inactive),-1% (inactive),95% (active),inactive,inactive,inactive,inactive
CC(=O)C1(c2ccccc2)CCN(CCC(NC(=O)c2cc(C(F)(F)F)cc(C(F)(F)F)c2)c2ccc(Cl)c(Cl)c2)CC1 (stereo unspecified),82% (active),9% (inactive),2% (inactive),91% (active),inactive,inactive,inactive,inactive
CN1CCC(N(C)c2nccc(N3CCN(Cc4cncn4Cc4ccccc4)CC3)n2)CC1,100% (active),15% (inactive),3% (inactive),100% (active),inactive,inactive,inactive,inactive
CCCCCCCN1[C@@H]2CC[C@H]1CC(CCOc1ccnc3ccc(OC)cc13)C2 (stereo partly specified),88% (active),23% (inactive),-1% (inactive),98% (active),inactive,inactive,inactive,inactive

Structure (SMILES),growth inhibition [1],inhibition [2],inhibition [3],growth inhibition [4],outcome [5],outcome [6],outcome [7],outcome [8]
COc1ccc(CC(C)NCC(O)c2cccc(C(F)(F)F)c2)cc1F (stereo unspecified),65% (active),-4% (inactive),-8% (inactive),91% (active),inactive,inactive,inactive,inactive
CS(=O)(=O)Nc1ccc2[nH]cc(C3C[C@H]4CC[C@@H](C3)N4CC3CCC(NC(=O)/C=C/c4ccc(Cl)c(Cl)c4)CC3)c2c1 (stereo partly specified),50% (active),3% (inactive),7% (inactive),101% (active),inactive,inactive,inactive,inactive
C/C=C1\CN2CC[C@H]1C[C@@H]2[C@@H](O)c1ccnc2ccc(O)cc12,-1% (inactive),-10% (inactive),-4% (inactive),98% (active),inactive,inactive,inactive,inactive
CC(Cc1ccc(Oc2ccccc2)cc1)NCC(O)c1cccc(C(F)(F)F)c1 (stereo unspecified),99% (active),16% (inactive),4% (inactive),98% (active),inactive,inactive,inactive,inactive
CC(C)CNCc1ccc(-c2ccc(CN(C(=O)Nc3ccccc3)C3CCN(Cc4ccccc4)CC3)cc2)cc1,61% (active),27% (inactive),-4% (inactive),101% (active),inactive,inactive,inactive,inactive
CN1CC[C@H](N(Cc2ccccc2F)c2ccc(C#N)c(Cl)c2)C1,68% (active),18% (inactive),-6% (inactive),88% (active),inactive,inactive,inactive,inactive
CN(C)c1cccc(CN2CC=C(c3c[nH]c4ccc(Cl)cc34)CC2)c1,87% (active),40% (inactive),3% (inactive),93% (active),inactive,inactive,inactive,inactive
CCCCCCC(C)(C)c1cc(O)c2c(c1)OC(C)(C)c1ccncc1-2,99% (active),4% (inactive),1% (inactive),95% (active),inactive,inactive,inactive,inactive
O=C(/C=C/c1ccc(Cl)c(Cl)c1)NC1[C@@H]2CC[C@H]1CC(CN1CCC(c3c[nH]c4ccccc34)CC1)C2 (stereo partly specified),100% (active),31% (inactive),-2% (inactive),100% (active),inactive,inactive,inactive,inactive
Cc1c(C)c2c(c(C)c1O)CC[C@@](C)(C(=O)NC1CCC(CN3CCC(c4c[nH]c5ccccc45)CC3)CC1)O2 (stereo partly specified),57% (active),29% (inactive),-2% (inactive),92% (active),inactive,inactive,inactive,inactive
O=C(/C=C/c1ccc(Cl)c(Cl)c1)NC[C@@H]1CCC[C@H](CN2CCC(c3c[nH]c4ccccc34)CC2)C1,43% (inactive),61% (active),-4% (inactive),98% (active),inactive,inactive,inactive,inactive
COc1ccccc1CNCC(O)c1cc(C(F)(F)F)ccc1C(F)(F)F (stereo unspecified),95% (active),10% (inactive),5% (inactive),101% (active),inactive,inactive,inactive,inactive
CN1CC=C(c2c[nH]c3ccc(-c4ccccc4)cc23)CC1,60% (active),14% (inactive),-1% (inactive),93% (active),inactive,inactive,inactive,inactive
Cc1[nH]c2ccccc2c1C1=CCN(CCCCC2(C)C(=O)Nc3cccc(F)c32)CC1 (stereo unspecified),90% (active),9% (inactive),-4% (inactive),95% (active),inactive,inactive,inactive,inactive
FC(F)(F)c1ccc(NC(=S)N2CCC(CN3CCC(c4c[nH]c5ccccc45)CC3)CC2)cc1,45% (inactive),35% (inactive),-6% (inactive),100% (active),inactive,inactive,inactive,inactive
O=C(Cc1c(-c2ccccc2)[nH]c2ccccc12)NC1CCC(CN2CCC(c3c[nH]c4ccccc34)CC2)CC1 (stereo unspecified),75% (active),31% (inactive),1% (inactive),103% (active),inactive,inactive,inactive,inactive
COC(=O)c1ccc(CC(C)NCC(O)c2ccc3ccc4ccccc4c3c2)cc1 (stereo unspecified),97% (active),21% (inactive),-2% (inactive),100% (active),inactive,inactive,inactive,inactive
C=C[C@H]1CN2CC[C@H]1C[C@H]2[C@H](OS(=O)(=O)O)c1ccnc2ccccc12,15% (inactive),8% (inactive),5% (inactive),99% (active),inactive,inactive,inactive,inactive
